Reference: PubChem BioAssay (NCI)
The panel holds about 79,000 compounds, 15% with a hit somewhere; the sample as a whole holds those more often. Active and inactive are the calls of the source. Cut-off read from the data, not from the text of the source: active = growth inhibition above about 70%; inactive = the rest.

Legend:
[1] = NCI Yeast Anticancer Drug Screen. Data for the wt1 strain (AID 149);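 note: 0% = growth of vehicle-treated wt1 cultures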; conditions: S. cerevisiae wt1 strain (SPY 50644) growth inhibition, stronger effect = higher value
Summary of the method: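 Vehicle-normalised growth inhibition; strain wt1; compound exposure.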

[2] = NCI Yeast Anticancer Drug Screen. Data for the rad50EPP+ strain (AID 151);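 note: 0% = growth of vehicle-treated control cultures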; conditions: S. cerevisiae rad50 mutant strain, stronger effect = higher value
Summary of the method: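 One strain with a rad50 alteration (rad50EPP+) was compound-treated, its growth then compared to that of vehicle controls.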

[3] = NCI Yeast Anticancer Drug Screen. Data for the mgt1 strain (AID 153); conditions: S. cerevisiae mgt1 mutant growth inhibition, stronger effect = higher value
Summary of the method: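 After exposure of the mgt1 yeast mutant to compound, growth was measured and reported as inhibition compared with vehicle controls.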

[4] = NCI Yeast Anticancer Drug Screen. Data for the rad50 strain (AID 155);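 note: 0% = growth of vehicle-only cultures of the same strain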; conditions: S. cerevisiae rad50 strain growth inhibition, stronger effect = higher value
Summary of the method: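 A DNA repair-deficient yeast mutant serves as the test organism; compound-induced growth inhibition is calculated against vehicle-treated cells.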

[5] = NCI Yeast Anticancer Drug Screen. Data for the mec2-1 strain (AID 157); conditions: S. cerevisiae mec2-1 strain, stronger effect = higher value
Summary of the method: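 Test agents were screened against the mec2-1 yeast strain, with defined DNA repair or cell cycle alteration. Growth was scored as inhibition against vehicle-only controls.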

[6] = NCI Yeast Anticancer Drug Screen. Data for the rad14 strain (AID 159);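 note: 0% = growth of vehicle-treated control cultures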; conditions: S. cerevisiae rad14 strain growth inhibition, stronger effect = higher value
Summary of the method: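 Vehicle-treated cultures served as the baseline for growth inhibition of a DNA repair-mutant yeast strain exposed to each compound.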

[7] = NCI Yeast Anticancer Drug Screen. Data for the sgs1 mgt1 strain (AID 161);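 note: 0% = growth of cultures given vehicle only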; conditions: S. cerevisiae sgs1 mgt1 strain, stronger effect = higher value
Summary of the method: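 Genetically altered yeast, compound exposure, growth inhibition relative to vehicle.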

[8] = NCI Yeast Anticancer Drug Screen. Data for the CLN2oe strain (AID 163);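 note: 0% = growth of vehicle-only control cultures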; conditions: S. cerevisiae CLN2oe strain, stronger effect = higher value
Summary of the method: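 Here, growth inhibition in a cell-cycle-altered yeast strain after compound exposure was quantified against vehicle control growth.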

[9] = NCI Yeast Anticancer Drug Screen. Data for the cln2 rad14 strain (AID 165);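 note: 0% = growth equal to vehicle treated cultures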; conditions: S. cerevisiae cln2 rad14 strain, stronger effect = higher value
Summary of the method: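 Growth of compound-exposed yeast (cln2 rad14 genotype) measured and expressed as inhibition relative to vehicle.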

[10] = NCI Yeast Anticancer Drug Screen. Data for the bub3 strain (AID 167); conditions: S. cerevisiae bub3 mutant strain, stronger effect = higher value
Summary of the method: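 Inhibition values come from growth of compound-treated mutant yeast normalised to vehicle-treated controls.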

[11] = NCI Yeast Anticancer Drug Screen. Data for the wt2 strain (AID 169);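 note: 0% = growth of vehicle-treated yeast cultures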; conditions: S. cerevisiae wt2 strain growth inhibition, stronger effect = higher value
Summary of the method: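 Genetically defined yeast strains from a DNA-repair/cell-cycle panel were used. Compound-exposed yeast growth was measured, and the inhibition was calculated relative to vehicle treatment.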

[12] = NCI Yeast Anticancer Drug Screen. Data for the sgs1 strain (AID 173);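 note: 0% = growth of vehicle-only control cultures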; conditions: S. cerevisiae sgs1 mutant, stronger effect = higher value
Summary of the method: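 Relative growth inhibition, referenced to vehicle, was determined in a yeast strain with a defined alteration affecting DNA damage repair or cell cycle control after compound exposure.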

[13] = NCI Yeast Anticancer Drug Screen. Data for the mlh1 rad18 strain (AID 175); conditions: S. cerevisiae mlh1 rad18 strain growth inhibition, stronger effect = higher value
Summary of the method: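 In this whole-cell yeast screen, a strain with altered DNA damage repair is challenged with compound, and its growth is measured against matched vehicle-treated controls.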

[14] = NCI Yeast Anticancer Drug Screen. Data for the rad18 strain (AID 177); conditions: S. cerevisiae rad18 mutant growth inhibition, stronger effect = higher value
Summary of the method: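 Screen uses a yeast strain with a defined lesion in DNA damage repair; compound effect is read as loss of growth compared to untreated vehicle cultures.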

[15] = at 5.0 µM (retest, dose inferred, filed as 0.5)
[16] = at 50.0 µM (retest, dose inferred, filed as 5.0)

Measured: growth inhibition

O=C(CC(=O)n1nc(-c2ccccc2)c(N=Nc2ccc(Cl)cc2)c1-c1ccccc1)Nc1cccc(Cl)c1
inactive: [1]; at 1.2 µM -2% | [1]; at 3.7 µM -3% | [1]; at 11.0 µM -5% | [1]; at 33.0 µM -4% | [1]; at 100.0 µM -5% | [2]; at 1.2 µM 1% | [2]; at 3.7 µM 8% | [2]; at 11.0 µM 14% | [2]; at 33.0 µM 26% | [2]; at 100.0 µM 29% | [3]; at 1.2 µM -5% | [3]; at 3.7 µM -5% | [3]; at 11.0 µM -7% | [3]; at 33.0 µM -4% | [3]; at 100.0 µM -6% | [4]; at 1.2 µM -2% | [4]; at 3.7 µM 1% | [4]; [15] 7% | [4]; at 11.0 µM 0% | [4]; at 33.0 µM 2% | [4]; [16] -3% | [4]; at 50.0 µM 48.1% | [4]; at 100.0 µM 2% | [5]; at 1.2 µM -4% | [5]; at 3.7 µM -4% | [5]; [15] -4% | [5]; at 11.0 µM -2% | [5]; at 33.0 µM -3% | [5]; [16] -19% | [5]; at 50.0 µM 46% | [5]; at 100.0 µM -4% | [6]; at 1.2 µM -4% | [6]; at 3.7 µM -3% | [6]; at 11.0 µM -2% | [6]; at 33.0 µM -1% | [6]; at 100.0 µM 1% | [7]; [15] 0% | [7]; [16] 2% | [8]; at 1.2 µM -8% | [8]; at 3.7 µM -10% | [8]; at 11.0 µM -10% | [8]; at 33.0 µM -11% | [8]; at 100.0 µM -15% | [9]; [15] 2% | [9]; [16] 15% | [9]; at 50.0 µM 31.6% | [10]; at 1.2 µM 27% | [10]; at 3.7 µM 28% | [10]; [15] 8% | [10]; at 11.0 µM 34% | [10]; at 33.0 µM 45% | [10]; at 100.0 µM 51% | [11]; at 1.2 µM -3% | [11]; at 3.7 µM -3% | [11]; at 11.0 µM -3% | [11]; at 33.0 µM -5% | [11]; at 100.0 µM -5% | [12]; at 1.2 µM -4% | [12]; at 3.7 µM -2% | [12]; at 11.0 µM 1% | [12]; at 33.0 µM 0% | [12]; at 100.0 µM 1% | [13]; [15] -5% | [13]; [16] 17% | [13]; at 50.0 µM 57.1% | [14]; at 1.2 µM -4% | [14]; at 3.7 µM -4% | [14]; at 11.0 µM -1% | [14]; at 33.0 µM 1% | [14]; at 100.0 µM 0%
active: [7]; at 50.0 µM 73.7% | [10]; [16] 78% | [10]; at 50.0 µM 88.7%
